Source: PubChem BioAssay (Tox21)
Inconclusive results are not listed. The source made the active and inactive calls. Unless noted, calls follow the shape of the dose curve; as a rule, active = well fitted curve in the direction sought with a large enough effect in the repeat runs; inconclusive = weak or mixed curves; inactive = no such curve, though single readings can be large; an effect the other way counts as inactive or inconclusive.

What was measured:
[1] = Human pregnane X receptor (PXR) small molecule agonists, qHTS cell viability counter screen (AID 1346977); also: nearly all actives have a fitted effect of over 50% in size; also: potency is read from the fitted curve at half-maximal effect
Summary of the method: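 Readout is CellTiter-Fluor fluorescence from PXR-Luc HepG2 cells. Plated cells rested 5hr, then were treated with compounds for 24hr at 37C and 5% CO2, with reagent present during the last hour.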

[2] = Caspase-3/7 induction in HepG2 cells by small molecules, qHTS assay (AID 1346978); also: nearly all actives have a fitted effect of over 15% in size
Summary of the method: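 Wild-type HepG2 cells, 2,000/well, settled 5 hr at 37 C and 5% CO2, then compound-treated for 17 hr; caspase-3/7 activity read by luminescent Caspase-Glo 3/7 after 30 min at room temperature.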

[3] = Caspase-3/7 induction in CHO-K1 cells by small molecules, qHTS cell viability counter screen (AID 1346979); also: nearly all actives have a fitted effect of over 35% in size; also: potency is read from the fitted curve at half-maximal effect
Summary of the method: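 To flag cytotoxic compounds, treated CHO-K1 wild-type cells were given CellTiter-Fluor at 16hr and read fluorescently after 1hr at 37C; the caspase-3/7 luminescence was measured in these same wells.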

[4] = Caspase-3/7 induction in HepG2 cells by small molecules, qHTS cell viability counter screen (AID 1346981); also: series mostly up to about 92 µM; nearly all actives have a fitted effect of over 30% in size
Summary of the method: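 Counter screen for cytotoxicity: HepG2 exposed 16 hr to compounds, then CellTiter-Fluor viability signal (fluorescence, 1 hr reagent incubation).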

[5] = target: Nuclear receptor subfamily 1 group I member 2 (Homo sapiens) (UniProt O75469); assay: Human pregnane X receptor (PXR) small molecule agonists, qHTS assay (AID 1346982); also: nearly all actives have a fitted effect of over 35% in size; also: potency is read from the fitted curve at half-maximal effect
Chain of Nuclear receptor subfamily 1 group I member 2 (Homo sapiens) (O75469 whole entry, looked up): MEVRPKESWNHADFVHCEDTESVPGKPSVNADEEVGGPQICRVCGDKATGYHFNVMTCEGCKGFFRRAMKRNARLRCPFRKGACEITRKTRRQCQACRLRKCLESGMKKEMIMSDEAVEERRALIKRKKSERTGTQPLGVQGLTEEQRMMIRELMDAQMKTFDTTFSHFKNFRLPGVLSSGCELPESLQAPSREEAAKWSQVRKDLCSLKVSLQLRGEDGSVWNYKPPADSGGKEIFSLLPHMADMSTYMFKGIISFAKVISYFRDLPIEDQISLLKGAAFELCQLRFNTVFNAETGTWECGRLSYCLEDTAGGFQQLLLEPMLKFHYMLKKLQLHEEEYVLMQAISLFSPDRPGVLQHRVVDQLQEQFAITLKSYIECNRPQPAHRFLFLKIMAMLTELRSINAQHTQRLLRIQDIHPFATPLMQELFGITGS
Summary of the method: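 Luminescence (ONE-Glo, 30 min RT) after 24 hr compound exposure of PXR-Luc HepG2 cells; cells rested 5 hr post-plating in 5% charcoal-stripped FBS medium.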

[6] = target: Acetylcholinesterase (Homo sapiens) (UniProt P22303); assay: Acetylcholinesterase (AChE) small molecule antagonists: colormetric cell-based qHTS assay (AID 1347395; calls by dose curve; also: nearly all actives have a fitted effect of over 30% in size; also: potency is read from the fitted curve at half-maximal effect)
Chain of Acetylcholinesterase (Homo sapiens) (P22303 whole entry, looked up): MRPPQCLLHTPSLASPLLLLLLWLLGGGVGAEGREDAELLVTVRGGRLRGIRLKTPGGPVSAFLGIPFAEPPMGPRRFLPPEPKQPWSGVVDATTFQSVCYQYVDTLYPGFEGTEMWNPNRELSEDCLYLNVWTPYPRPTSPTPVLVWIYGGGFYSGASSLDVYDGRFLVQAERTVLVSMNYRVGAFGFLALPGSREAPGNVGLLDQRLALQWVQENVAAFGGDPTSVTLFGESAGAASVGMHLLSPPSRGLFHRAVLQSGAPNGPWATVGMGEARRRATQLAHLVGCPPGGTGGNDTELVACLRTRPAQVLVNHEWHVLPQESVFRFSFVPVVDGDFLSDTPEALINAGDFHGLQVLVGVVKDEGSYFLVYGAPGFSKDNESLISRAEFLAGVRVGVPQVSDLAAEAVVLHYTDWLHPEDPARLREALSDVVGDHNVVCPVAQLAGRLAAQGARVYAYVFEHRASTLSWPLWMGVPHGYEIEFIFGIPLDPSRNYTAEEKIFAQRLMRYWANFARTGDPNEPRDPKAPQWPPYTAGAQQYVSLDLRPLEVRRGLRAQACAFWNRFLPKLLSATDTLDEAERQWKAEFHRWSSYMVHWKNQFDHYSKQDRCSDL
Summary of the method: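 Neuroblastoma line SH-SY5Y supplied the enzyme; cells were preincubated with compound for 30 min at 37 C and 5% CO2. Acetylthiocholine with DTNB was then added for 90 min at 37 C, and thiocholine was measured by colour.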

[7] = target: Acetylcholinesterase (Homo sapiens) (UniProt P22303); assay: Acetylcholinesterase (AChE) small molecule antagonists: enzyme-based qHTS assay (AID 1347397; calls by dose curve; also: nearly all actives have a fitted effect of over 55% in size; also: potency is read from the fitted curve at half-maximal effect); settings: Potency: AChE enzyme activity inhibition
Summary of the method: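 Recombinant human AChE (50 mU/mL) preincubated with compound 30 min at room temperature; acetylthiocholine plus DTNB then added, and thiocholine formation read colorimetrically after 10 min at room temperature. DMSO served as vehicle control.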

[8] = target: Acetylcholinesterase (Homo sapiens) (UniProt P22303); assay: Acetylcholinesterase (AChE) small molecule antagonists: enzyme-based qHTS assay with human liver microsomes (AID 1347399; calls by dose curve; also: nearly all actives have a fitted effect of over 60% in size; also: potency is read from the fitted curve at half-maximal effect); settings: Potency: qHTS inhibition
Summary of the method: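 Recombinant human AChE (50 mU/mL in the enzyme mix) and human liver microsomes (0.25 mg/mL final) were preincubated with compound and NADPH (0.25 mg/mL final) for 30 min at 37 C. Acetylthiocholine/DTNB was then added; thiocholine was read colorimetrically after 10 min at room temperature.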

[9] = target: Cytochrome P450 2D6 (Homo sapiens) (UniProt P10635); assay: Cytochrome P450 Family 2 Subfamily D Member 6 (CYP2D6) small molecule antagonists: luciferase reporter qHTS assay (AID 1671196); also: nearly all actives have a fitted effect of over 50% in size; also: potency is read from the fitted curve at half-maximal effect
Chain of Cytochrome P450 2D6 (Homo sapiens) (P10635 whole entry, looked up): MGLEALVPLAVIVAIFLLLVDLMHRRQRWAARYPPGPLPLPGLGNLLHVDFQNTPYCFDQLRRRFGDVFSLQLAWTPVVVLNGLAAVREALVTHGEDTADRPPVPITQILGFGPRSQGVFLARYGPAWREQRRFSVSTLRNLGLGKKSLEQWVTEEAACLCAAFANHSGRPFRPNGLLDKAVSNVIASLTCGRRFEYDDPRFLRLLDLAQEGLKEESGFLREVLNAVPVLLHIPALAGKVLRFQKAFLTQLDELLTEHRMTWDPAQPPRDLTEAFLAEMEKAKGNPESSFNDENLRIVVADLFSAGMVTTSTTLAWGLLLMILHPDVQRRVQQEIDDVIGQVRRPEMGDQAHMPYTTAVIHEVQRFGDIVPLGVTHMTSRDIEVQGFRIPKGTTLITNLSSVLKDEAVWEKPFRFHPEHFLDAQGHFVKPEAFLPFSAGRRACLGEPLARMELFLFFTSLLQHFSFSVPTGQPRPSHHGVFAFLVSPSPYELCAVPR
Summary of the method: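 Inhibition of CYP2D6 was gauged by loss of luminescence, since light produced tracks the luciferin generated from a proluciferin substrate. A 10 min room-temperature preincubation preceded 1 h NADPH-supported turnover.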

[10] = target: Cytochrome P450 2C19 (Homo sapiens) (UniProt P33261); assay: Cytochrome P450 Family 2 Subfamily C Member 19 (CYP2C19) small molecule antagonists: luciferase reporter qHTS assay (AID 1671197); also: nearly all actives have a fitted effect of over 65% in size; also: potency is read from the fitted curve at half-maximal effect
Chain of Cytochrome P450 2C19 (Homo sapiens) (P33261 whole entry, looked up): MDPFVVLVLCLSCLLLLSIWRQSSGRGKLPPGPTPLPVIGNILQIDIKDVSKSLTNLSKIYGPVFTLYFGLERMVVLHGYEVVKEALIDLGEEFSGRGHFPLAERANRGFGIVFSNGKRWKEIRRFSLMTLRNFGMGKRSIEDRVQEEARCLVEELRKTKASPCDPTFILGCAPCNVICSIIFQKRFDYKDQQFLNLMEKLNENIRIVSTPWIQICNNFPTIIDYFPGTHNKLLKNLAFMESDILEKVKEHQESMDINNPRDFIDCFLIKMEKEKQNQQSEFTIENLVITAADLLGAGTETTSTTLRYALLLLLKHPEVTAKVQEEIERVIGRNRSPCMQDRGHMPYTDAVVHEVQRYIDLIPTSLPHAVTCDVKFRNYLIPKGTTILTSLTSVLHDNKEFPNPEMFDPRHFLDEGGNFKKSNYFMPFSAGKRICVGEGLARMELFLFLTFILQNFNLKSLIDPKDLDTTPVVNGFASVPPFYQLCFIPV
Summary of the method: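 P450-Glo CYP2C19 screening system; proluciferin substrate; DMSO compound stocks; 10 min RT preincubation; NADPH regeneration, 1 h at 37C; luciferin detection reagent, 20 min RT; luminescence as RLU.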

[11] = target: Cytochrome P450 2C9 (Homo sapiens) (UniProt P11712); assay: Cytochrome P450 Family 2 Subfamily C Member 9 (CYP2C9) small molecule antagonists: luciferase reporter qHTS assay (AID 1671198); also: nearly all actives have a fitted effect of over 50% in size; also: potency is read from the fitted curve at half-maximal effect
Chain of Cytochrome P450 2C9 (Homo sapiens) (P11712 whole entry, looked up): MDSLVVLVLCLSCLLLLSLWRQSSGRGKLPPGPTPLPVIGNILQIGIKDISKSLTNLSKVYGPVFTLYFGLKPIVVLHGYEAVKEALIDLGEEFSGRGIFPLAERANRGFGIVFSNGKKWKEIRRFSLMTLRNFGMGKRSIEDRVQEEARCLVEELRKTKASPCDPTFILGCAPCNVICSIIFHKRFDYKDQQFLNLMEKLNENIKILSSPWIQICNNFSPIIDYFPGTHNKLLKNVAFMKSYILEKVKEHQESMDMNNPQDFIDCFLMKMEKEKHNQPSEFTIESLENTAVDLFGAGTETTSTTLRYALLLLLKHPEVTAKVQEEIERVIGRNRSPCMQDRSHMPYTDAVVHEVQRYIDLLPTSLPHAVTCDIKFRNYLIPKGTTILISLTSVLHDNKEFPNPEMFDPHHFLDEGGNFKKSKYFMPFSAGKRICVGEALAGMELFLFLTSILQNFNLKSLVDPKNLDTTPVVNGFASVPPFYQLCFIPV
Summary of the method: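 P450-Glo proluciferin substrate with CYP2C9 enzyme; 10 min RT preincubation, then NADPH regeneration 1 h at 37C; luciferin detection reagent 20 min RT, luminescence in relative luminescence units.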

[12] = target: Cytochrome P450 1A2 (Homo sapiens) (UniProt P05177); assay: Cytochrome P450 Family 1 Subfamily A Member 2 (CYP1A2) small molecule antagonists: luciferase reporter qHTS assay (AID 1671199); also: nearly all actives have a fitted effect of over 50% in size; also: potency is read from the fitted curve at half-maximal effect
Chain of Cytochrome P450 1A2 (Homo sapiens) (P05177 whole entry, looked up): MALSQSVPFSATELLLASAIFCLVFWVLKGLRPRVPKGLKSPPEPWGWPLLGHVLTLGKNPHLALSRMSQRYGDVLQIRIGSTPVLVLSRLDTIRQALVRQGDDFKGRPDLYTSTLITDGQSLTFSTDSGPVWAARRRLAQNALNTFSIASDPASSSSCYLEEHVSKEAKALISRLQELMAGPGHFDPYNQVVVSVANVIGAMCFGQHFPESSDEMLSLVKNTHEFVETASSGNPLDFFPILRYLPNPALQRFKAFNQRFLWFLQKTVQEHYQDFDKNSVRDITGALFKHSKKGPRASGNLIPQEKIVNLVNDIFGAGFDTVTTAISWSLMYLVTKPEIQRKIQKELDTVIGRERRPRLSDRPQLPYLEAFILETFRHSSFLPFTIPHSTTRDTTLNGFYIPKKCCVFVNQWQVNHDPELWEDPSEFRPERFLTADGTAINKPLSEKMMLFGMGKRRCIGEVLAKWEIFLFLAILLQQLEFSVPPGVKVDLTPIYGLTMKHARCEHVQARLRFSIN
Summary of the method: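 Signal from luciferin formed by CYP1A2 from a proluciferin substrate is read as luminescence, expressed in relative luminescence units. Compounds sit with enzyme 10 min, NADPH-driven reaction runs 1 h, all at room temperature.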

[13] = target: Voltage-gated inwardly rectifying potassium channel KCNH2 (Homo sapiens) (UniProt Q12809); assay: Human Ether-a-go-go-Related Gene (hERG) channel small molecule antagonists: fluorescence cell-based qHTS assay (AID 1671200); also: nearly all actives have a fitted effect of over 50% in size; also: potency is read from the fitted curve at half-maximal effect
Chain of Voltage-gated inwardly rectifying potassium channel KCNH2 (Homo sapiens) (Q12809 whole entry, looked up): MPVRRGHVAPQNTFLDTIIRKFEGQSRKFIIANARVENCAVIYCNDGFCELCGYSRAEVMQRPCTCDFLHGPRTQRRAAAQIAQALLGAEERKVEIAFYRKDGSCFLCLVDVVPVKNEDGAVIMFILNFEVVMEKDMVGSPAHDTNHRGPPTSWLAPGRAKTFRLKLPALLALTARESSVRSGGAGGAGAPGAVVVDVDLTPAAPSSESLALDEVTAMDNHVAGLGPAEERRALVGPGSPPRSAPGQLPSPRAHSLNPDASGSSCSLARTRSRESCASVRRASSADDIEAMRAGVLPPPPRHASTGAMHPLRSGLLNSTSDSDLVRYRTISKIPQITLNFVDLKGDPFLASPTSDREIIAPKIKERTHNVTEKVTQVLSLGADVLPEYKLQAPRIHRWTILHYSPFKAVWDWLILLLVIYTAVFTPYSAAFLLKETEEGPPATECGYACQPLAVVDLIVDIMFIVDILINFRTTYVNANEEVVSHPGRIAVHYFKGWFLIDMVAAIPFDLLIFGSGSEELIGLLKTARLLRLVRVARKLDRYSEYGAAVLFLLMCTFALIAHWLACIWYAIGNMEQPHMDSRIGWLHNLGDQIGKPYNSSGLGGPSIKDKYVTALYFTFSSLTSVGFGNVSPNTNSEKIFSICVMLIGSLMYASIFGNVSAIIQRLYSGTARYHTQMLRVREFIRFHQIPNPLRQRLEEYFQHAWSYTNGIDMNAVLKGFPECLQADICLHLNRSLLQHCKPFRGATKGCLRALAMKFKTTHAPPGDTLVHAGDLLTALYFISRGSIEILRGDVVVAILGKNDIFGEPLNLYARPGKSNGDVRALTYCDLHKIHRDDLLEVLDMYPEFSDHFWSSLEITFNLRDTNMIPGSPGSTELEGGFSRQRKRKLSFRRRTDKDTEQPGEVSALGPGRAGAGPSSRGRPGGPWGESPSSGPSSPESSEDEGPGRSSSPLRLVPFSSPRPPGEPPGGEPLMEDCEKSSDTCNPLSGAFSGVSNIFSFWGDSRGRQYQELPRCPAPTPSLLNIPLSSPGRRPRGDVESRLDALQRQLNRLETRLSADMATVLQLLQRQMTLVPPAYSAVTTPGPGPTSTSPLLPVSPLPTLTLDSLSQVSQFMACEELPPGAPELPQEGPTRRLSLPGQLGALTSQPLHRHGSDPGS
Summary of the method: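 Measured: Tl+ flux via fluorescence (480/540 nm) in hERG-expressing U2OS cells after 1 h dye loading at room temperature.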

[14] = target: Acetylcholinesterase (Homo sapiens) (UniProt P22303); assay: Acetylcholinesterase (AChE) small molecule antagonists: fluorescence cell-based qHTS assay (AID 1347398; calls by dose curve; also: nearly all actives have a fitted effect of over 50% in size; also: potency is read from the fitted curve at half-maximal effect); settings: Potency: AChE activity
Summary of the method: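 SH-SY5Y cells (2000/well), attached overnight, incubated with compound 30 min at 37 C. Acetylthiocholine plus Thiolite Green then added for 40 min at room temperature. Thiocholine fluorescence (Ex/Em 490/520 nm) reports cellular AChE activity.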

[15] = target: Cytochrome P450 3A4 (Homo sapiens) (UniProt P08684); assay: Cytochrome P450 Family 3 Subfamily A Member 4 (CYP3A4) small molecule antagonists: luciferase reporter qHTS assay (AID 1671201); also: nearly all actives have a fitted effect of over 50% in size; also: potency is read from the fitted curve at half-maximal effect
Chain of Cytochrome P450 3A4 (Homo sapiens) (P08684 whole entry, looked up): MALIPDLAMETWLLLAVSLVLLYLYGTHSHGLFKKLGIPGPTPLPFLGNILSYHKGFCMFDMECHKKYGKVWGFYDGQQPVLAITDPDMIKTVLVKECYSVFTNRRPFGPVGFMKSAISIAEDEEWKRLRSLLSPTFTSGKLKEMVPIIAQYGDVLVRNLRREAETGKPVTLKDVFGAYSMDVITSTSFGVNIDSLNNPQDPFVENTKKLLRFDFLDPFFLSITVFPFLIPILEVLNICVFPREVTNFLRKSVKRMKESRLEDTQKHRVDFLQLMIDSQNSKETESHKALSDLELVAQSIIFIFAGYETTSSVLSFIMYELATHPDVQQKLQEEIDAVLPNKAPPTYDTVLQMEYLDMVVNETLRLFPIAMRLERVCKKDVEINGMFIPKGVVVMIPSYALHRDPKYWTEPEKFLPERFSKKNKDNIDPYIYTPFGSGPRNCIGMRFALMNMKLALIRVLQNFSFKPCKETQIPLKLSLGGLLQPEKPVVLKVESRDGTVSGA
Summary of the method: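 Setup: enzyme-substrate mix, compound pin transfer, 10 min RT. Reaction: NADPH regeneration solution, 1 h RT. Readout: detection reagent stops turnover, luminescence measured after 20 min, expressed in relative luminescence units.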

[16] = target: Nuclear receptor subfamily 1 group I member 2 (Homo sapiens) (UniProt O75469); assay: CYP3A4 induction through human pregnane X receptor (PXR) by small molecules, qHTS assay (AID 1346984); also: nearly all actives have a fitted effect of over 40% in size
Summary of the method: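 DPX-2 reporter cells; 24h cpd, 37C; Luciferin-IPA 3uM final x3h; One-Glo 30 min RT; lumi read.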

[17] = target: Nuclear receptor subfamily 1 group I member 2 (Homo sapiens) (UniProt O75469); assay: Human pregnane X receptor (PXR) activation by small molecules, qHTS assay (AID 1346985); also: nearly all actives have a fitted effect of over 40% in size
Summary of the method: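 DPX-2 cells (HepG2 co-transfected with a PXR response element and a CYP3A4-promoter luciferase construct) were seeded at 2,000 per well, rested 5 hr at 37C, then exposed to DMSO-dissolved compounds for 24 hr. Activation was read as luciferase luminescence.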

Measured: Potency

c1cc[c]([Hg][c]2ccccc2)cc1
active: [1] 68.6 µM | [3] 68.6 µM | [5] 10.9 µM | [9] 1 µM | [10] 22.4 µM | [11] 31.7 µM | [12] 10 µM
inactive: [2] | [4] | [6] | [7] | [8] | [13]

CC(C)CP(=S)(S)CC(C)C
active: [3] 48.6 µM | [10] 56.4 µM | [11] 31.7 µM | [15] 35.6 µM
not listed: [4] | [9] | [16] | [17]
inactive: all other assays above

OC(c1ccccc1)(c1ccccc1)C1CCNCC1
active: [9] 12.3 µM | [10] 4.36 µM
not listed: [7] | [12] | [13] | [15]
inactive: all other assays above

COc1cc(OC)nc(NC(=O)NS(=O)(=O)c2ncccc2OCC(F)(F)F)n1
not listed: [10] | [11] | [12] | [16] | [17]
inactive: all other assays above

CNC(=O)Oc1ccc(N(C)C)c(C)c1
inactive: [1] | [2] | [3] | [4] | [10] | [11] | [13]
active: [6] 5.64 µM | [7] 6.33 µM | [14] 2.24 µM | [8] 39.9 µM | [12] 11.2 µM

C=CCC1=C(C)[C@@H](OC(=O)[C@@H]2[C@@H](C=C(C)C)C2(C)C)CC1=O
active: [1] 61.1 µM | [3] 43.3 µM | [5] 9.69 µM | [9] 35.6 µM | [10] 6.33 µM | [11] 12.6 µM | [12] 28.3 µM | [13] 21.9 µM
inactive: [2] | [6] | [7] | [14]

O=[N+]([O-])c1cccc2c([N+](=O)[O-])cccc12
active: [9] 11.3 µM | [10] 22.6 µM | [11] 40.1 µM | [12] 1.01 µM | [13] 24.7 µM | [15] 31.9 µM
not listed: [16] | [17]
inactive: all other assays above

CC(COc1ccc(Oc2ccccc2)cc1)Oc1ccccn1 (centres undefined)
active: [5] 17.2 µM | [10] 10 µM | [11] 15.9 µM | [12] 15.9 µM
not listed: [13] | [16] | [17]
inactive: all other assays above
